Bioassay records from PubChem.
G9a inh = inhibitors of human histone lysine methyltransferase G9a | G9a H3K9 monomethylation, AlphaScreen, 2 h | Potency, µM (doses to about 102 µM), hits mostly inhibitors | actives 8.8% (n = 350,000) | AID 504332; also: nearly all actives have a fitted effect of over 75% in size
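Signal arises when biotinylated H3K9 peptide, once monomethylated, bridges streptavidin donor and antibody-captured acceptor beads. Enzyme at 20 nM was preincubated 15 min with test compounds; peptide 500 nM and SAM 20 uM then reacted for 2 h.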
BAZ2B block = BAZ2B (human) inhibition; Q9UIF8; AlphaScreen BAZ2B-H3K14Ac peptide displacement; Potency, µM (top dose mostly 114 µM), hits mostly inhibitors; actives 4.4% (n = 360,000); also: nearly all actives have a fitted effect of over 60% in size
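BAZ2B (50 nM) with biotin-H3(5-23)K14Ac peptide (50 nM) in PBS pH 7.4, 0.01% Tween-20, preformed 30 min, then compound 30 min at room temperature; top concentration 110uM. AlphaScreen streptavidin donor/nickel chelate acceptor beads (10 ug/mL final), 20 min dark, signal read.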
JMJD2A Tudor inh = inhibitors of human JMJD2A Tudor domain. Potency, µM (highest dose often 114 µM), actives largely listed as inhibitors. actives 4.4% (n = 390,000). O75164. AlphaScreen JMJD2A-Tudor / H3K4me3 peptide binding; also: nearly all actives have a fitted effect of over 50% in size
GLS inhibitor = blocks human kidney-isoform glutaminase activity; AID 624170; actives 0.21% (n = 410,000); Potency, µM (series often up to 45.5 µM), hits mostly inhibitors; GLS enzymatic activity, qHTS titration
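Compounds were pin-transferred onto hKGA, after which L-glutamine (1 mM solution) and a detection mix of glutamate oxidase, HRP and Amplex Red were added. Initial and 30 min RT fluorescence reads were collected.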
HP1b chromo inh = HP1-beta chromodomain-methylated histone interaction inhibition; AlphaScreen HP1-beta / biotin-H3K9me3 peptide binding; Potency, µM (doses to about 114 µM), actives largely listed as inhibitors; actives 0.56% (n = 390,000); AID 540317; also: nearly all actives have a fitted effect of over 70% in size
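HP1-beta protein (50 nM final) preincubated 30 min at room temperature with biotinylated H3(1-18)K9me3 peptide (50 nM) in PBS pH 7.4, 0.01% Tween-20, then compound added for 30 min. AlphaScreen streptavidin donor/nickel chelate acceptor beads (10 ug/mL final), 30 min dark, luminescence read.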
Each line names hits and unclear results; the compound was inactive in the other large screens; ! = repeats disagree. Sampled rows, rich in hits. Any-hit rate of the full collection: about 10%. Calls follow the shape of the dose curve; as a rule, active = well fitted curve in the direction sought with a large enough effect; inconclusive = small, poorly fitted or top-dose-only effect, or another doubt; inactive = no such curve, though single readings can be large; an effect the other way counts as inactive or inconclusive.

O=C(COC(=O)C1CC2C=CC1C2)NCc1ccc(F)cc1 (centres undefined)	none
CN(C)Cc1nc2c([nH]1)c(=O)n(C)c(=O)n2C	G9a inh inconclusive, JMJD2A Tudor inh 3.55µM
COc1ncc2nc(-c3ccc(F)cc3)c(=O)n(Cc3cccs3)c2n1	none (no result: BAZ2B block, JMJD2A Tudor inh, GLS inhibitor, HP1b chromo inh)
Cc1cnc(NC(=O)NCC2CCCC(CNC(=O)Nc3ncc(C)s3)C2)s1 (centres undefined)	G9a inh inconclusive, BAZ2B block 32µM, JMJD2A Tudor inh inconclusive
CC(C)(C)c1csc(NC(=O)Cc2cccs2)n1	G9a inh 50µM, BAZ2B block 50µM
CC(=O)Nc1ccccc1C(F)(F)F	none
COc1cccc(CN(C)CC(O)COc2cc(Cl)ccc2Cl)c1 (centres undefined)	BAZ2B block 56.2µM, JMJD2A Tudor inh 6.31µM, HP1b chromo inh inconclusive
CC1Cc2ccccc2N1Cc1ccc([N+](=O)[O-])cc1 (centres undefined)	G9a inh 40µM, BAZ2B block 35µM, JMJD2A Tudor inh 45µM, HP1b chromo inh 32µM
CCc1nn(-c2ccccc2)c2nc(-c3ccc(O)cc3)c3cc(OC)c(OC)cc3c12	none
O=c1oc2ccccc2nc1/C=C(O)/C=C/c1ccc(F)cc1	G9a inh 45µM, BAZ2B block 50µM, JMJD2A Tudor inh inconclusive
Cn1c(Cc2cccs2)n[nH]c1=S	G9a inh inconclusive, JMJD2A Tudor inh inconclusive
COC(=O)c1cn(-c2nc3ccccc3s2)nn1	none (no result: G9a inh, BAZ2B block, JMJD2A Tudor inh, HP1b chromo inh)
Cc1cccc(NC(=O)CSc2nc(C)cc(C)c2C(=O)Nc2ccc(Cl)cc2)c1	none
CN(C)c1ccc(-c2sc(Nc3ccccc3)n[n+]2-c2ccc(F)cc2)cc1	JMJD2A Tudor inh inconclusive (no result: G9a inh)
Cc1csc(NC(=O)CSc2sc3c(O)cc(=O)[nH]c3c2C#N)n1	G9a inh 50µM, BAZ2B block inconclusive
CCOC(=O)c1ccc([N+](=O)[O-])c(CS(=O)(=O)c2ccc(Cl)cc2)c1	BAZ2B block inconclusive, JMJD2A Tudor inh inconclusive, HP1b chromo inh inconclusive
COc1ccc(OC)c(-c2cc(C(=O)N/N=C(\C)c3cccnc3)c3ccccc3n2)c1	none (no result: G9a inh)
Oc1cccc(/C=N/N=C/c2cccc(O)c2O)c1O	G9a inh 32µM, GLS inhibitor 3.5µM
Cc1ccccc1OCc1n[nH]c(=S)n1-c1cccc(Cl)c1	G9a inh 11µM
Cn1c(COc2ccccc2O)[n+](C)c2ccccc21	none
Cc1ccc(C(=O)Nc2nc(-c3ccccn3)cs2)s1	BAZ2B block 20µM, JMJD2A Tudor inh 56µM
Brc1nnc2n1-c1ccccc1Sc1ccccc1-2	none
CCCC(NC(=S)NCC1CCCO1)C12CC3CC(CC(C3)C1)C2 (centres undefined)	G9a inh 13µM, JMJD2A Tudor inh inconclusive
CCc1ccc([C@@H]2C[C@H]3[C@@H](CN2S(=O)(=O)c2ccc(C)cc2)C(=O)C[C@@H](c2ccc(C)cc2)N3S(=O)(=O)c2ccc(C)cc2)cc1	none (no result: G9a inh, BAZ2B block, JMJD2A Tudor inh, HP1b chromo inh)
CCOC(=O)C1=C(C)Nc2nc(SCC)nn2C1c1ccc(OC)cc1 (centres undefined)	none
CCCS(=O)(=O)NC(=O)C1(C)CCN(C(=O)c2cccc(C(F)(F)F)c2)C1 (centres undefined)	none (no result: G9a inh, BAZ2B block, JMJD2A Tudor inh, HP1b chromo inh)
COc1cccc2cc(C(=O)C3=C(O)C(=O)N(CCN4CCOCC4)C3c3ccc(C(C)(C)C)cc3)oc12 (centres undefined)	G9a inh 31.6µM, JMJD2A Tudor inh 56.2µM
CN(CC(=O)NCc1ccccc1)S(=O)(=O)c1ccc2[nH]c3c(c2c1)CCCC3	G9a inh inconclusive, BAZ2B block inconclusive, JMJD2A Tudor inh inconclusive
COc1cccc(OCC(O)CN2CCN(C)CC2)c1 (centres undefined)	G9a inh 25µM, BAZ2B block 50µM, JMJD2A Tudor inh 1µM, HP1b chromo inh inconclusive
Cc1nc2cnc(N(C)C)nc2n(CCc2ccccc2)c1=O	none (no result: BAZ2B block, JMJD2A Tudor inh, GLS inhibitor, HP1b chromo inh)
CC(C)(C)C1CCC(=NNC(=O)C(=O)NC2CCCCC2)CC1 (centres undefined)	G9a inh inconclusive, JMJD2A Tudor inh 79µM
CCN(CC)c1ccc(-c2nc3cnccn3c2NC2CCCC2)cc1	G9a inh 50.1µM, JMJD2A Tudor inh 79.4µM, GLS inhibitor inconclusive, HP1b chromo inh inconclusive
CC1=Nc2cccc3cccc(c23)N1	G9a inh 25µM, JMJD2A Tudor inh inconclusive, HP1b chromo inh inconclusive
Cc1c(Cl)cccc1NCC(=O)Nc1ccc(Cl)cc1F	none
CC1=NN(c2ccccc2)C(=O)/C1=C/C=C/C=C/N(C)C	G9a inh 18µM, BAZ2B block 13µM, JMJD2A Tudor inh inconclusive, HP1b chromo inh inconclusive
O=C(CCC(=O)N1Cc2ccccc2Oc2ncccc21)NCc1ccccc1Cl	none
CCOC(=O)C1CCCN(C(=O)c2cc(C)oc2C)CC1 (centres undefined)	none (no result: G9a inh, BAZ2B block, JMJD2A Tudor inh, HP1b chromo inh)
O=C(Nc1ccc2oc(-c3cccnc3)nc2c1)c1ccc2c(c1)OCCO2	G9a inh 14µM, BAZ2B block 79µM, JMJD2A Tudor inh 89µM
CN(C)CCSc1nnc(-c2ccccc2)o1	G9a inh 40µM
